Eight compounds from PubChem BioAssay (NCI) can be followed below.

Test systems include SK-MEL-2 melanoma; EKVX NSCLC; SN12C renal; UO-31 renal; TK-10 renal; ACHN renal; CAKI-1 renal; A498 renal; CCRF-CEM leukemia; MOLT-4 leukemia; SR leukemia; RPMI-8226 leukemia; OVCAR-8 ovarian; OVCAR-5 ovarian; OVCAR-4 ovarian; SK-OV-3 ovarian; IGROV1 ovarian; OVCAR-3 ovarian; HS 578T breast; NCI/ADR-RES ovarian.
Common to all, as to assay: NCI-60 one-dose screen, 48 h (100 = growth as untreated, 0 = no growth, -100 = all killed)
What all share (settings): 10 µM unless noted

SMILES strings stand for the structures. The panel holds about 83,000 compounds, 20% with a hit somewhere; the sample as a whole holds those more often.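 Interpretation: 100, growth as untreated; towards 0, rising growth inhibition; 0, no net growth; 0 to -100, cell death. Compounds scoring below 10 were considered active.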 Values without a mark were called inactive. Active and inactive are the calls of the source.

Take `Cc1cc(-c2ccc(N=Nc3c(S(=O)(=O)O)cc4cc(S(=O)(=O)O)cc(O)c4c3O)c(C)c2)ccc1N=Nc1c(S(=O)(=O)O)cc2cc(S(=O)(=O)O)cc(O)c2c1O`: the growth is 90.6% in the experiment with SK-MEL-2 melanoma; 79.6% with EKVX NSCLC; 116% with SN12C renal; 73.9% with UO-31 renal; 115% in the experiment on TK-10 renal; 101% with ACHN renal. The growth in the experiment with CAKI-1 renal is 78.1%; with A498 renal it was 122%; with CCRF-CEM leukemia, 102%; with MOLT-4 leukemia, 127%; in the experiment on SR leukemia, 148%; in the experiment with RPMI-8226 leukemia it was 114%. Also, the growth is 99.5% with OVCAR-8 ovarian; 99.4% with OVCAR-5 ovarian; 103% in the experiment with OVCAR-4 ovarian; 88.9% with SK-OV-3 ovarian; 80.6% in the experiment with IGROV1 ovarian; 120% in the experiment on OVCAR-3 ovarian. Besides, the growth was 78.6% with HS 578T breast and 108% in the experiment with NCI/ADR-RES ovarian.
As for `C=C[C@H]1CCC/C=C/[C@@H]2C[C@H](O)C[C@H]2[C@H](O)/C=C/C(=O)O1`, the growth in the experiment with SK-MEL-2 melanoma was -37.9% (active); in the experiment on EKVX NSCLC it was 3.38% (active); in the experiment on SN12C renal, 5.71% (active); with UO-31 renal it was -11.2% (active); in the experiment with TK-10 renal, -45.6% (active); with ACHN renal it was 5.96% (active). For the same compound, the growth in the experiment on CAKI-1 renal was -1.92% (active); with A498 renal, -48.7% (active); in the experiment with CCRF-CEM leukemia it was 7.38% (active); in the experiment on MOLT-4 leukemia it was 0.424% (active); with SR leukemia, 0.87% (active); in the experiment with RPMI-8226 leukemia it was -4.42% (active). For the same compound, the growth was 2.59% (active) in the experiment on OVCAR-8 ovarian; 13.4% with OVCAR-5 ovarian; 8% (active) with OVCAR-4 ovarian; 26.3% with SK-OV-3 ovarian; -0.584% (active) in the experiment on IGROV1 ovarian; -62.7% (active) with OVCAR-3 ovarian. Also, the growth was 18.8% with HS 578T breast and 5.21% (active) in the experiment on NCI/ADR-RES ovarian.
As for `CCN(CCC#N)c1ccccc1`, the growth in the experiment on SK-MEL-2 melanoma was 106%; in the experiment with EKVX NSCLC, 101%; in the experiment with SN12C renal it was 90.8%; with UO-31 renal it was 89.1%; in the experiment on TK-10 renal, 117%; in the experiment with ACHN renal, 112%. In addition, the growth in the experiment with CAKI-1 renal is 97.7%; with A498 renal, 130%; in the experiment on CCRF-CEM leukemia, 93.6%; in the experiment with MOLT-4 leukemia, 101%; in the experiment on SR leukemia, 96.4%; in the experiment with RPMI-8226 leukemia, 98%. Moreover, the growth in the experiment on OVCAR-8 ovarian was 103%; in the experiment on OVCAR-5 ovarian it was 102%; in the experiment on OVCAR-4 ovarian, 100%; with SK-OV-3 ovarian it was 114%; with IGROV1 ovarian it was 115%; in the experiment on OVCAR-3 ovarian it was 113%. Also, the growth in the experiment with HS 578T breast is 91.8%; in the experiment with NCI/ADR-RES ovarian, 105%.
Consider `CCCCCCCCCCCCNC(=O)N[C@H](C(=O)N[C@H]1/C=C/OCCNC(=O)/C=C/[C@H](C(C)C)NC1=O)C(C)C`, for which the growth was 66.8% in the experiment on SK-MEL-2 melanoma; 86.5% in the experiment with EKVX NSCLC; 93.6% in the experiment with SN12C renal; 93.5% in the experiment on UO-31 renal; 97.1% with TK-10 renal; 115% with ACHN renal. The growth with CAKI-1 renal is 96.1%; in the experiment on A498 renal, 96.1%; in the experiment with CCRF-CEM leukemia, 40.6%; in the experiment with MOLT-4 leukemia, 51.3%; in the experiment on SR leukemia, 29%; in the experiment with RPMI-8226 leukemia, 60.3%. Besides, the growth was 96% in the experiment with OVCAR-8 ovarian; 36.1% in the experiment with OVCAR-5 ovarian; 50.8% in the experiment with OVCAR-4 ovarian; 106% in the experiment on SK-OV-3 ovarian; 45.2% in the experiment on IGROV1 ovarian; 24.1% with OVCAR-3 ovarian. The growth in the experiment on HS 578T breast is 74.2%; with NCI/ADR-RES ovarian it was 101%.
Regarding `NS(=O)(=O)c1ccc(CCn2c(SCC(=O)N/N=C/c3cc4ccccc4[nH]3)nc3ccccc3c2=O)cc1`, the growth was 25.7% with SK-MEL-2 melanoma; 85.3% in the experiment on EKVX NSCLC; 73.4% in the experiment with SN12C renal; 67% in the experiment on UO-31 renal; 102% with TK-10 renal; 93.9% in the experiment on ACHN renal. In addition, the growth was 82.5% in the experiment with CAKI-1 renal; 102% in the experiment with A498 renal; 35% in the experiment with CCRF-CEM leukemia; 23.1% in the experiment on MOLT-4 leukemia; 26.4% in the experiment with SR leukemia; 24.4% in the experiment on RPMI-8226 leukemia. The growth was 40.5% in the experiment with OVCAR-8 ovarian; 113% in the experiment on OVCAR-5 ovarian; 68.7% with OVCAR-4 ovarian; 95.4% in the experiment with SK-OV-3 ovarian; 65.4% in the experiment with IGROV1 ovarian; 68.6% in the experiment with OVCAR-3 ovarian. Moreover, the growth with HS 578T breast was 64.6%; in the experiment on NCI/ADR-RES ovarian, 99.8%.
On to `C[C@@H]1N=C(c2ccc3ccccc3c2)Nc2nc3ccccn3c2C1=O`, for which the growth in the experiment with SK-MEL-2 melanoma was 36.3%; in the experiment on EKVX NSCLC it was 75.6%; in the experiment on SN12C renal, 60.1%; in the experiment on UO-31 renal, 55.6%; with TK-10 renal, 64.4%; in the experiment with ACHN renal, 55.4%. Moreover, the growth was 38.5% in the experiment on CAKI-1 renal; 47.3% in the experiment with A498 renal; 52.9% with CCRF-CEM leukemia; 34.5% in the experiment with MOLT-4 leukemia; 30.5% with SR leukemia; 43.8% with RPMI-8226 leukemia. For the same compound, the growth was 54.4% in the experiment on OVCAR-8 ovarian; 90.6% in the experiment with OVCAR-5 ovarian; 74.5% in the experiment with OVCAR-4 ovarian; 40.5% in the experiment on SK-OV-3 ovarian; 32.1% in the experiment on IGROV1 ovarian; 16.9% in the experiment on OVCAR-3 ovarian. In addition, the growth was 29.3% with HS 578T breast and 44.5% with NCI/ADR-RES ovarian.
Consider `CCCCOC(=O)c1cc(O)c(O)c(O)c1`, for which the growth in the experiment on SK-MEL-2 melanoma is 75%; with EKVX NSCLC it was 83.6%; in the experiment on SN12C renal it was 62.7%; in the experiment on UO-31 renal, 31.7%; in the experiment on TK-10 renal, 73%; in the experiment on ACHN renal it was 75%. The growth was 70.5% in the experiment on CAKI-1 renal; 122% with A498 renal; 36.5% with CCRF-CEM leukemia; 30.7% with MOLT-4 leukemia; 44.5% with SR leukemia; 59.2% with RPMI-8226 leukemia. The growth in the experiment on OVCAR-8 ovarian is 68.6%; in the experiment on OVCAR-5 ovarian it was 92.2%; with OVCAR-4 ovarian, 58.9%; in the experiment with SK-OV-3 ovarian, 85.1%; in the experiment on IGROV1 ovarian, 55.6%; with OVCAR-3 ovarian, 61.8%. In addition, the growth is 86.4% in the experiment with HS 578T breast and 74.4% with NCI/ADR-RES ovarian.
On to `CCN(CC)CCNC(=O)C(F)(F)C(F)(F)C(F)(F)F`, for which the growth in the experiment with SK-MEL-2 melanoma was 106%; in the experiment with EKVX NSCLC, 102%; in the experiment with SN12C renal, 108%; with UO-31 renal, 89.9%; with TK-10 renal it was 108%; with ACHN renal, 101%. Further, the growth with CAKI-1 renal was 94.6%; in the experiment on A498 renal it was 102%; in the experiment on CCRF-CEM leukemia, 100%; in the experiment on MOLT-4 leukemia it was 109%; in the experiment with SR leukemia, 106%; with RPMI-8226 leukemia, 107%. The growth is 114% in the experiment with OVCAR-8 ovarian; 99.2% in the experiment with OVCAR-5 ovarian; 112% in the experiment on OVCAR-4 ovarian; 101% in the experiment on SK-OV-3 ovarian; 138% in the experiment with IGROV1 ovarian; 109% with OVCAR-3 ovarian. For the same compound, the growth in the experiment with HS 578T breast was 96.7%; in the experiment with NCI/ADR-RES ovarian, 113%.
